Reference: PubChem BioAssay AID463173 (ICCB-Longwood Screening Facility, Harvard Medical School, 2010)
Screen size: about 52,000 compounds; about 4,300 (8.3%) were called active. What follows is part of a selection rich in actives, with near analogues and random picks from the rest. Values without a mark were called inactive. No stated cut-off is given here; in the data, active means survival mostly below about 52% (no sharp cut-off); inactive means mostly above about 56%.

Each compound was assayed on DeltatarO mutant (assay: S. aureus survival, RN4220 and DeltatarO strains – OD600, teichoic acid synthesis inhibitors, primary screen (AID 463173)). Conditions: S. aureus RN4220 wild type/DeltatarO growth, OD600, 18 h, hits give low values, screened at 18.75 µg/mL (by protocol).
`N#CC(C#N)=C(C(C#N)=C1Nc2ccccc2N1)c1ccccc1F` gave a survival of 59%. `O=S(=O)(Nc1ccc(F)cc1F)c1ccc(Br)s1` was tested, and the survival was 22% (active). `CNC(=O)COc1ccc(NC(=O)c2ccc(-c3nn(C)c(=O)c4ccccc34)cc2)cc1` showed a survival of 75%. For `COc1ccccc1N1CCN(C(=O)CNS(=O)(=O)c2ccc(Br)s2)CC1`, the survival was 116%. With `O=C(NCc1ccccc1)C(=O)NCC(c1cccnc1)N1CCN(c2ccccc2)CC1` (stereo not drawn) the survival was 45% (active). Work on `CC(=O)Nc1ccc(NC(=O)CSc2nc3ccccc3nc2N2CCC(C)CC2)cc1` yielded a survival of 75%. Work on `Cc1cccc(NC(=O)c2cc(S(=O)(=O)N3CCCCCC3)cn2C)c1C` yielded a survival of 67%. With `COc1cccc(-c2cc(C(=O)N3CCN(c4ccc(F)cc4)CC3)no2)c1` the survival was 44% (active). With `COc1ccc(-c2nnn(CC(=O)Nc3sc4c(c3C#N)CCCC4)n2)cc1` the survival was 98%. For `Cc1ccc(-c2nc(SCC(=O)Nc3cc(C)on3)c3c(=O)n(C)c(=O)n(C)c3n2)cc1`, the survival was 83%. Compound `CCOc1ccc(S(=O)(=O)N(CC(=O)Nc2ccc(OC)c(Cl)c2)c2ccccc2)cc1` has a survival of 75%. For `CCSc1nc2sc3c(c2c(=O)n1-c1ccc(C)c(Cl)c1)CCN(C(C)=O)C3`, the survival was 61%. `COc1cc(C(=O)Nc2ccc(-c3nc4cc(C)c(C)cc4o3)cc2)cc(OC)c1OC` was tested, and the survival was 59%. In the case of `CCCCCC(=O)N1c2ccccc2C(C)(c2ccccc2)CC1(C)C` (stereo not drawn), the survival is reported as -2% (active). `O=C(O)CCn1c(=O)c2cccn2c2cccnc21` was tested, and the survival was 98%. Work on `COc1ccccc1NC(=O)CSc1nc2ccccc2c(=O)n1CCC(=O)NC1CCCCC1` yielded a survival of 89%. For `Cc1cc(C)cc(OCC(=O)NCCN2CCOCC2)c1`, the survival was 67%. `O=C(NC1CCCCC1)c1ccc2c(c1)sc1nc(-c3ccccc3)cn12` gave a survival of 69%. For `COc1ccc(Cn2nnnc2C(c2ccccn2)N2CCc3ccccc3C2)cc1` (stereo not drawn), the survival was 74%. `COc1cccc(-c2nnc(SCC(=O)N3c4ccccc4Sc4ccccc43)o2)c1` was tested, and the survival was 35% (active). In the case of `COc1ccc(C(=O)Nc2nnc(S(=O)(=O)N3CCN(c4ccc(C)cc4)CC3)s2)cc1`, the survival is reported as 48% (active). In the case of `CCN(CC)S(=O)(=O)c1nnc(NC(=O)c2ccccc2Cl)s1`, the survival is reported as 70%. With `Cc1ccc(NC(=O)c2sc3nc(-c4ccc(F)cc4)cn3c2C)c(C)c1` the survival was 81%. Work on `Cc1ccc(Cn2c(=O)c3ccccc3n3c(-c4ccccc4)nnc23)cc1` yielded a survival of 86%. With `CC1CCN(S(=O)(=O)c2ccc3c(c2)N(CC(=O)NC(C)C)C(=O)CO3)CC1` the survival was 76%. Compound `O=C(c1ccc2c(Cl)c3c(nc2c1)CCCC3)N1CCN(c2cccc(C(F)(F)F)c2)CC1` has a survival of 64%. Compound `N#Cc1ccc(NC(=O)CNCC2CCCCC2)cc1` has a survival of 100%. Compound `O=S(=O)(c1cc(Br)c(Br)s1)N1CCN(c2ccccc2)CC1` has a survival of 72%. Work on `COc1ccc(S(=O)(=O)Nc2ccc3c(c2)CCCN3S(=O)(=O)c2ccc(C)cc2)cc1F` yielded a survival of 74%. `CC(C)c1noc(-c2ccccc2OCC(=O)Nc2ccc([N+](=O)[O-])cc2)n1` was tested, and the survival was 61%. For `CC1=C(C(N)=O)C(c2cccc(C)c2)n2nc(-c3cccc(C)c3)nc2N1` (stereo not drawn), the survival was 66%. `O=C(CSc1nnc(-c2ccccc2Cl)o1)N1CCCc2ccccc21` was tested, and the survival was 35% (active). `CCSc1nnc2n(-c3ccccc3)c(=O)c3c4c(sc3n12)CCCC4` was tested, and the survival was 95%. Work on `COc1ccccc1NC(=O)c1ccc2[nH]c(C)cc(=O)c2c1` yielded a survival of 77%. `COc1ccc(C)cc1NC(=O)CSc1ncc2c(n1)-c1ccc(Cl)cc1N(Cc1ccccc1)S2(=O)=O` gave a survival of 78%. `CC1CCN(C(=O)c2cc(-c3cccc(Cl)c3)on2)CC1` was tested, and the survival was -15% (active). `COc1ccc2c(c1)CC(C(=O)Nc1ccc(OC)cc1OC)CO2` (stereo not drawn) was tested, and the survival was 89%. In the case of `CCc1ccc(NC(=O)c2cc(S(=O)(=O)N3CCCCCC3)ccc2F)cc1`, the survival is reported as 99%. With `CCOC(=O)c1c(Oc2ccc(OC)cc2)nnc(-c2ccccc2)c1-c1ccccc1` the survival was 75%. With `CC1=CC(C)C(/C=N/O)C(C)C1` (stereo not drawn) the survival was 94%. For `Cc1ccc(C(=O)CSc2nc(C)cc(C)c2C(=O)Nc2cccc(C)c2)cc1`, the survival was 43%. In the case of `CCOC(=O)c1ccc(N2C(=O)c3n[nH]c(-c4cccs4)c3C2c2ccc(C(C)C)cc2)cc1` (stereo not drawn), the survival is reported as 104%. `COc1cc(OC)c(NC(=O)C(C)n2nc(-c3ccc(C)cc3)c3c(c2=O)CCCC3)cc1Cl` (stereo not drawn) was tested, and the survival was 39% (active). With `Cc1ccc(CC(=O)NCc2nc(-c3ccccc3)no2)cc1` the survival was 77%. With `O=C(CNCC1CCCCC1)Nc1cccc(F)c1` the survival was 88%. In the case of `Cc1ccccc1-c1noc(CSc2nc(-c3ccc(F)cc3)cc(=O)[nH]2)n1`, the survival is reported as 37% (active). In the case of `CC1CCc2c(sc3nnn(Cc4ccccc4)c(=O)c23)C1` (stereo not drawn), the survival is reported as 3% (active). `CC(C)c1ccc(OCc2cc(=O)n3c4c(sc3n2)CCCC4)cc1` was tested, and the survival was 73%. In the case of `CCCCN1CC(c2nc3ccccc3n2CCCCOc2ccccc2C)CC1=O` (stereo not drawn), the survival is reported as 34% (active). With `Oc1ccccc1-c1nc(-c2cccs2)c(-c2cccs2)[nH]1` the survival was 0% (active). In the case of `COc1ccc(-c2cc(C(F)(F)F)nc(SCCC(=O)Nc3ccc(NC(C)=O)cc3)n2)cc1`, the survival is reported as 61%. `Cc1ccc(-n2nc(C)c3nc(CCC(=O)Nc4ccc(F)cc4)c(=O)n(C)c32)cc1` showed a survival of 73%. Work on `O=C(C1COc2ccccc2O1)N(Cc1cccnc1)c1nc2c(F)cccc2s1` (stereo not drawn) yielded a survival of 84%. In the case of `O=C(NC1CCCC1)C(c1ccccc1)N(Cc1ccc2c(c1)OCO2)C(=O)c1ccco1` (stereo not drawn), the survival is reported as 73%. Compound `CC(C)(C)OC(=O)N1CCC(c2c(C(=O)NCCN3CCC(Cc4ccccc4)CC3)cnn2-c2ccccc2)CC1` has a survival of 80%. With `Cc1ccc(C)n1-c1nnc(N2CCCC(C(=O)NCc3ccc(F)cc3)C2)s1` (stereo not drawn) the survival was 93%. `O=C(CC1N=C2c3ccccc3N=C(SCC(=O)Nc3ccccc3F)N2C1=O)NCc1ccc2c(c1)OCO2` (stereo not drawn) gave a survival of 73%. With `Cc1ccc2scc(N3CCc4ccccc4C3)c(=O)c2c1` the survival was 73%. `CCOc1ccc(N2CC(c3nc4ccccc4n3CC(C)C)CC2=O)cc1` (stereo not drawn) showed a survival of 56%. For `CC(=O)N1CCN(c2ccccc2N)CC1`, the survival was 93%. Work on `COCCNc1nc2c(c(=O)n(C)c(=O)n2C)n1Cc1c(F)cccc1Cl` yielded a survival of 57%. In the case of `CCc1ccc(NC(=O)CCn2nc(C)c(S(=O)(=O)N3CCCCC3)c2C)cc1`, the survival is reported as 128%. `CCCCN(CC)C(=O)CSc1c2c(nc3ccc(Cl)cc13)CCCC2` was tested, and the survival was -2% (active). For `CC(=O)Nc1nonc1-c1nnc(SCC(=O)Nc2cc(C)cc(C)c2)n1-c1ccccc1`, the survival was 50%. With `C=CCn1c(C(NC(=O)c2ccc(Cl)cc2Cl)C(C)C)n[nH]c1=S` (stereo not drawn) the survival was 81%. For `Cc1ccc(NC(=O)CN2C(=O)CCc3cc(S(=O)(=O)N4CCOCC4)ccc32)cc1N(C)C`, the survival was 93%. `O=C(CSc1nc2c(oc3ccccc32)c(=O)n1-c1ccccc1)Nc1ccccc1F` showed a survival of 66%. `CCc1ccc(CNC(=O)CN(c2ccc(C)cc2)S(=O)(=O)N(C)C)cc1` showed a survival of 76%. `CCCSc1ncc(Cl)c(C(=O)Nc2ccc(S(=O)(=O)N3CCCCC3C)cc2)n1` (stereo not drawn) showed a survival of 51%. `Cc1ccc(NC(=O)/C(C#N)=C/c2cc(C)n(-c3ccc(Br)cc3)c2C)cc1C` was tested, and the survival was 65%. Work on `COc1cccc(NC(=O)Cn2nc(N3CCN(c4ccccc4)CC3)ccc2=O)c1` yielded a survival of 77%. With `Cc1ccc(NC(=O)c2cc(S(=O)(=O)NCCC3=CCCCC3)ccc2F)cc1F` the survival was 115%. `Cc1ccc(CN2CCCn3nc(C(=O)NCCc4ccc(Cl)cc4)cc3C2=O)cc1` gave a survival of 71%. With `Cc1cn2c(=O)cc(COC(=O)c3cccc(NC(=O)c4ccccc4Cl)c3)nc2s1` the survival was 102%. `Cc1ccc(NC(=O)Cn2cc3c(n2)CCCCC3)cc1` showed a survival of 77%. `CCOC(=O)c1c(C)oc2ncnc(Nc3cccc(C(F)(F)F)c3)c12` showed a survival of 105%. For `Cc1ccc2c(c1)cc(C(=O)Nc1ccc(F)cc1F)n2C`, the survival was 106%. With `CCOC(=O)c1ccc(NC(=O)c2cc(=O)c3ccc(C)c(C)c3o2)cc1` the survival was 45% (active). In the case of `COc1ccc(-c2nnc(SCC(=O)NCc3ccc(C)cc3)nc2-c2ccc(OC)c(OC)c2)cc1OC`, the survival is reported as 76%. For `Cc1ccc(C(=O)Nc2nnc(S(=O)(=O)N3CCCc4ccccc43)s2)cc1`, the survival was 39% (active). `CCCCCCNc1nc(Oc2ccccc2)nc(Oc2ccccc2)n1` showed a survival of 62%. For `CCOc1ccc(C(=O)Nc2ccc3c(c2)OCCO3)cc1Br`, the survival was 37% (active). `CCC(C)(C)n1nnnc1C(C(C)C)N(Cc1cccnc1)Cc1ccco1` (stereo not drawn) showed a survival of 78%. `CCOc1ccc2nc(NC(=O)c3nc(SC)ncc3Cl)sc2c1` showed a survival of 95%. For `Cn1nnnc1SCC(=O)N1CCCc2ccccc21`, the survival was 81%. `COc1ccc(NC(=O)CN2CCCN(Cc3ccc(Cl)cc3)S2(=O)=O)cc1Cl` showed a survival of 60%. With `CC(C)Cn1c(=O)c2ccccc2n2c(-c3ccc(Br)cc3)nnc12` the survival was 94%. For `COc1ccc(CCNC(=O)c2ccc3c(c2)N(Cc2cccc(Cl)c2)C(=O)CS3)cc1OC`, the survival was 54% (active). For `COc1ccccc1CNC(=O)c1sc2nc3n(c(=O)c2c1C)CCC3`, the survival was 103%. `CCNC(=O)c1ccc2nc(Cc3ccccc3)oc2c1` was tested, and the survival was 101%. For `CCC12CN3CC(C)(CN(C1)C3c1ccc(O)cc1O)C2=O` (stereo not drawn), the survival was 78%. In the case of `O=C(NCc1ccc(F)cc1)c1cc2c(s1)-c1ccccc1SC2`, the survival is reported as 45% (active). `O=C1CN(C(=O)Cc2ccccc2)C(c2ccc(F)cc2)c2cc(Br)ccc2N1` (stereo not drawn) showed a survival of 61%. For `CCc1cccc(NC(=O)CSc2ncc3c(n2)-c2ccccc2N(CC)S3(=O)=O)c1`, the survival was 101%. For `Cc1ccc(NC(=O)COc2ccc(-c3nn(C)c(=O)c4ccccc34)cc2)c(C)c1`, the survival was 73%. Compound `COc1cccc(-c2cn3c(n2)sc2cc(C(=O)NCc4cccs4)ccc23)c1` has a survival of 57%. `Cc1c(C)n(Cc2ccccc2)c2ccc(C(=O)N3CCN(c4ccccc4)CC3)cc12` gave a survival of 99%. Work on `Cc1cc(C)c2nc(NC(=O)c3ccc(S(=O)(=O)N4CCc5ccccc54)cc3)sc2c1` yielded a survival of 83%.
